# Source: PubChem BioAssay AID2057 (The Scripps Research Institute Molecular Screening Center, 2009)
# The campaign covered roughly 320,000 compounds. About 2,100 (0.66%) were called active.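 The calls were made as follows: active = inhibition above the mean inhibition of all tested compounds plus 3 SD, set per campaign (cut at about 40% in these data); inactive = the rest.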 This excerpt belongs to a sample that is enriched for actives.
# Target: Induced myeloid leukemia cell differentiation protein Mcl-1 (Homo sapiens) (UniProt Q07820)
# Test: inhibitors of MCL1 binding to BIM-BH3, primary screen, biochemical, fluorescence polarization (AID 2057);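 also: 0% = DMSO wells and 100% = unlabeled Bim-BH3 peptide control; higher means more loss of mP so more displacement of Bim peptide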
# Conditions: GST-MCL1 / FITC-Bim-BH3 fluorescence polarization; at 10.9 µM; stronger effect = higher value
# Induced myeloid leukemia cell differentiation protein Mcl-1 (Homo sapiens), sequence (Q07820 whole entry, looked up): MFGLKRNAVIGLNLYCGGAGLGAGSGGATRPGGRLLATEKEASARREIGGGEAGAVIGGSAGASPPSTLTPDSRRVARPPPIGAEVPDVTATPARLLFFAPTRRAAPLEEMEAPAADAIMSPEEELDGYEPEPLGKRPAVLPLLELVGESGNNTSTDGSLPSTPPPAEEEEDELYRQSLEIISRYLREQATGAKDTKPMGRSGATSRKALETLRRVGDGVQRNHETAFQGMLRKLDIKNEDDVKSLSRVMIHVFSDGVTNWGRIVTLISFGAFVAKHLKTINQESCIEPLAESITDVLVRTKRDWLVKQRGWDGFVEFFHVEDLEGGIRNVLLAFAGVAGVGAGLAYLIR
row,SMILES,inhibition
1,CN(c1ccccc1)c1ccc([N+](=O)[O-])c2nonc12,-24.9% (inactive)
2,COc1ccc(CN2C(=O)NC(=O)/C(=C\c3ccc(OC)c(OC)c3OC)C2=O)cc1,-3.16% (inactive)
3,CCOP(=S)(OCC)SCOC(=O)NCC(=O)OC,6.09% (inactive)
4,COc1cccc(OC)c1C(=O)NC(=S)N1C[C@H]2C[C@H](C1)c1cccc(=O)n1C2,9.55% (inactive)
5,Cc1cccc(OP(=O)(Oc2cccc(C)c2)OC(c2ccccc2)C(F)(F)F)c1 (stereo not given),2.04% (inactive)
6,Cc1cc(/C=C2/C(=O)NC(=O)N(Cc3ccco3)C2=O)c(C)n1-c1ccc(C(=O)O)cc1,-11.8% (inactive)
7,Cc1c(C(=O)O)cccc1-n1c(C)cc(/C=C2\C(=O)NC(=O)N(c3ccc4c(c3)OCO4)C2=O)c1C,2.52% (inactive)
8,COc1cccc(N2C(=O)NC(=O)/C(=C\c3cn(C)c4ccccc34)C2=O)c1,55% (active)
9,COc1ccc(N2C(=O)/C(=C/c3ccco3)C(=O)NC2=S)cc1,53.9% (active)
10,C=CCN1C(=O)C2(C(C(=O)OCC)=C(N)Oc3c2c(=O)oc2ccccc32)c2ccccc21 (stereo not given),1.78% (inactive)
11,O=C(CCC(=O)N1C[C@H]2C[C@@H](C1)c1cccc(=O)n1C2)NCc1ccccc1C(F)(F)F,2.96% (inactive)
12,Cc1ccccc1N1C(=O)NC(=O)/C(=C\c2cc(C)n(C)c2C)C1=O,1.23% (inactive)
13,O=C1NC(=O)N(c2ccccc2)C(=O)/C1=C/c1ccc([N+](=O)[O-])s1,44.1% (active)
14,CCN(CC)C(=O)Oc1ccc(NC(=O)N2CCOCC2)cc1,3.93% (inactive)
15,Cc1ccc(C)c(NC2=NCCCS2)c1,0.88% (inactive)
